Experimental data published in PubChem BioAssay (EPA / NIEHS).
Records with an inconclusive call do not appear. Calls of active or inactive are those of the source. Rule for the calls: active = hit-call score of the fitted dose curve at least 0.9, where 1 is the maximum; inconclusive = response in the unintended direction; inactive = score below 0.9.

Legend:
[1] = biological target: Estrogen receptor beta (Homo sapiens) (UniProt Q92731); experiment: OT_ER_ERbERb_0480: Odyssey Thera (OT) 8-hour HEK293T Protein-Complementation Assay for Estrogen Receptor-beta/-beta Homodimer (AID 2283357);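 note: active means signal gain over DMSO baseline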
Estrogen receptor beta (Homo sapiens), sequence (Q92731 whole entry, looked up, the tested form may be a part): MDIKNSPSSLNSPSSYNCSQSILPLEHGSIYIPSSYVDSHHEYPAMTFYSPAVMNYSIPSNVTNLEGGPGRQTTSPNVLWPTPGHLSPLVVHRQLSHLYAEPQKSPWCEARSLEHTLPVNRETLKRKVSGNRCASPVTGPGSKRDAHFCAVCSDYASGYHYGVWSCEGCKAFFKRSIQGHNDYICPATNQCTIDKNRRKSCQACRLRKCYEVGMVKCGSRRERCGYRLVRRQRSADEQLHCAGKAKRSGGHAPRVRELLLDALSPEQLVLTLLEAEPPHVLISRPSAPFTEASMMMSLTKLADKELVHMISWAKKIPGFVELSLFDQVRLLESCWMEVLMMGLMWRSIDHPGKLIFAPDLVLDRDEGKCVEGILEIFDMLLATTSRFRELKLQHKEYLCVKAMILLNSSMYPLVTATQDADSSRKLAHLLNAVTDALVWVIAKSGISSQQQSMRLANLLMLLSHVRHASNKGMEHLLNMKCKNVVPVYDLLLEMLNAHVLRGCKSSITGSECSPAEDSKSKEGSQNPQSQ
Summary of the method: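 Fluorescence intensity, nuclear for agonists and nuclear plus cytoplasmic for antagonists, was quantified by laser scanning cytometry versus vehicle after 8 h treatment. The cells were HEK293T stably carrying ER beta LBD fragment-complementation partners.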

[2] = biological target: rat Mineralocorticoid Receptor (MR), Nr3c2 (gene 25672) (UniProt P22199); experiment: NVS_NR_rMR: NovaScreen (NVS) Nuclear Receptor Binding Assay for rat Mineralocorticoid Receptor (MR) (AID 2283355)
rat Mineralocorticoid Receptor (MR), Nr3c2 (gene 25672), sequence (P22199 whole entry, looked up): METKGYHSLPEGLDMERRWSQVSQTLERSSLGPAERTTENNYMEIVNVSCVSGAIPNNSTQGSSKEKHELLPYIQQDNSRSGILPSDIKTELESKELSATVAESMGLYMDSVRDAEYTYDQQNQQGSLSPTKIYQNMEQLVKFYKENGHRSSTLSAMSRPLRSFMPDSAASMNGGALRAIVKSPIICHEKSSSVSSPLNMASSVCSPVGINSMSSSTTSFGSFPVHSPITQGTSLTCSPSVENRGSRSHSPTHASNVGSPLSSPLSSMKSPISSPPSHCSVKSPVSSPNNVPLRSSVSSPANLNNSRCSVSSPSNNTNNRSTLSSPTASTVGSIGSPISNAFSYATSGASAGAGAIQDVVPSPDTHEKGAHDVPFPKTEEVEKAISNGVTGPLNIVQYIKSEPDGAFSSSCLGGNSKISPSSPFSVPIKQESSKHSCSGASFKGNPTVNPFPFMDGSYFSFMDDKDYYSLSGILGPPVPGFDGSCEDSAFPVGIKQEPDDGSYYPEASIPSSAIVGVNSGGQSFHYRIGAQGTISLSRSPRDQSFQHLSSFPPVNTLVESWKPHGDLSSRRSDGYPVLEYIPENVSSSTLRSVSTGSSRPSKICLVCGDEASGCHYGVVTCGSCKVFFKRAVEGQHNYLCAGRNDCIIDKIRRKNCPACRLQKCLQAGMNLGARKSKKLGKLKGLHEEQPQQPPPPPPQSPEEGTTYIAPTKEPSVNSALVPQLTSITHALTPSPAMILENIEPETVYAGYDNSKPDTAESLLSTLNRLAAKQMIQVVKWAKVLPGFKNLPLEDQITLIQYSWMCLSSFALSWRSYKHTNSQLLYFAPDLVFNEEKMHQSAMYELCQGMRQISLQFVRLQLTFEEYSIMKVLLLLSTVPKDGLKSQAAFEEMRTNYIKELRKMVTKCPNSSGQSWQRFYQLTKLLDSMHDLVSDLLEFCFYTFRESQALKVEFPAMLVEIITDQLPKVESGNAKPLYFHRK
Summary of the method: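 Cell-free radioligand binding to mineralocorticoid receptor from adrenalectomized rat brain supernatant, scintillation counting after 24 h. Primary screen in duplicate at 25 uM; actives retested in concentration series. Loss of specific binding versus DMSO.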

[3] = biological target: Estrogen receptor (Homo sapiens) (UniProt P03372); experiment: OT_ER_ERaERa_0480: Odyssey Thera (OT) 8-hour HEK293T Protein-Complementation Assay for Estrogen Receptor-alpha/-alpha Homodimer (AID 2283351);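 note: rise in fluorescence from reassembled reporter fragments on ERα LBD homodimer in nucleus or whole cell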
Estrogen receptor (Homo sapiens), sequence (P03372 whole entry, looked up, the tested form may be a part): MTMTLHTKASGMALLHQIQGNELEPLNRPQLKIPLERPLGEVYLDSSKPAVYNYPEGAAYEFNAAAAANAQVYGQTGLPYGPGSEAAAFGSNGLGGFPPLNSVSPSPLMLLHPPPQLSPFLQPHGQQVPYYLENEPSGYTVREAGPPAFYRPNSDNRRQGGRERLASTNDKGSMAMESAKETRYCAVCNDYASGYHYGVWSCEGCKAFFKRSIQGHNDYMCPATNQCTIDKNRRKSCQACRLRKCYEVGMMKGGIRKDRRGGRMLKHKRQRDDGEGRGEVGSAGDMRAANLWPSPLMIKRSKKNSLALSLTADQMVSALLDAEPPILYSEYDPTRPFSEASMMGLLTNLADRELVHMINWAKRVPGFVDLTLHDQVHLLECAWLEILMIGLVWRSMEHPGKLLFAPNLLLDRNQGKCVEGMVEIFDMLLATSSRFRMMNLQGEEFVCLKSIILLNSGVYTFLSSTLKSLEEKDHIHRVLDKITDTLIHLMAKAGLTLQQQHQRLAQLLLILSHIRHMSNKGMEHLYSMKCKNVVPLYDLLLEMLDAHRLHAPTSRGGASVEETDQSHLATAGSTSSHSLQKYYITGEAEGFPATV
Summary of the method: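 The readout is complementation of fragments fused to the human ER alpha ligand-binding domain (aa 310-547), stably expressed in HEK293T cells. After 8 h of exposure, the increase in nuclear/cytoplasmic fluorescence was measured by laser scanning cytometry and fitted relative to DMSO.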

[4] = biological target: T1, Estrogen receptor (Homo sapiens) + Estrogen receptor beta (Homo sapiens) (UniProt P03372+Q92731); experiment: OT_ER_ERaERb_0480: Odyssey Thera (OT) 8-hour HEK293T Protein-Complementation Assay for Estrogen Receptor-alpha/-beta Heterodimer (AID 2283352)
T1 sequence (P03372 whole entry, looked up, the tested form may be a part): as above
T1 sequence (Q92731 whole entry, looked up, the tested form may be a part): as the sequence (Q92731 whole entry, looked up, the tested form may be a part) above
Summary of the method: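 Fluorescence increase from reconstituted reporter fragments, quantified by laser scanning cytometer, reflects ER-alpha/ER-beta heterodimer formation in human HEK293T cells. Exposure 8 h; positive-direction fitting against DMSO vehicle.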

[5] = biological target: T1, Estrogen receptor (Homo sapiens) + Estrogen receptor beta (Homo sapiens); experiment: OT_ER_ERaERb_1440: Odyssey Thera (OT) 24-hour HEK293T Protein-Complementation Assay for Estrogen Receptor-alpha/-beta Homodimer (AID 2283356);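 note: heteromer of ER alpha and ER beta binding domains; hits raise reporter fluorescence and both agonists and antagonists give an increase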
Summary of the method: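 Fragment complementation between ER alpha (310-547) and ER beta (263-489) ligand-binding domains in HEK293T cells; signal read 24 h post-dosing by laser scanning cytometer. Gain of fluorescence relative to DMSO fitted.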

[6] = biological target: Retinoic acid receptor alpha (Homo sapiens) (UniProt P10276); experiment: NVS_NR_hRAR_Antagonist: NovaScreen (NVS) Nuclear Receptor Binding Assay for human Retinoic Acid Alpha Receptor Antagonism (RAR) (AID 2283358)
Summary of the method: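 Cell-free TR-FRET binding assay with extracted human RARalpha in antagonist mode, read 2 h after dosing. Loss of signal was fitted relative to DMSO; the primary screen used 25 uM in duplicate, with concentration series on follow-up.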

[7] = biological target: human Peroxisome Proliferator-activated Receptor alpha (PPARa), PPARA (gene 5465) (UniProt Q07869); experiment: NVS_NR_hPPARa: NovaScreen (NVS) Nuclear Receptor Binding Assay for human Peroxisome Proliferator-activated Receptor alpha (PPARa) (AID 2283359);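 note: activity means loss of TR-FRET signal versus DMSO baseline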
human Peroxisome Proliferator-activated Receptor alpha (PPARa), PPARA (gene 5465), sequence (Q07869 whole entry, looked up): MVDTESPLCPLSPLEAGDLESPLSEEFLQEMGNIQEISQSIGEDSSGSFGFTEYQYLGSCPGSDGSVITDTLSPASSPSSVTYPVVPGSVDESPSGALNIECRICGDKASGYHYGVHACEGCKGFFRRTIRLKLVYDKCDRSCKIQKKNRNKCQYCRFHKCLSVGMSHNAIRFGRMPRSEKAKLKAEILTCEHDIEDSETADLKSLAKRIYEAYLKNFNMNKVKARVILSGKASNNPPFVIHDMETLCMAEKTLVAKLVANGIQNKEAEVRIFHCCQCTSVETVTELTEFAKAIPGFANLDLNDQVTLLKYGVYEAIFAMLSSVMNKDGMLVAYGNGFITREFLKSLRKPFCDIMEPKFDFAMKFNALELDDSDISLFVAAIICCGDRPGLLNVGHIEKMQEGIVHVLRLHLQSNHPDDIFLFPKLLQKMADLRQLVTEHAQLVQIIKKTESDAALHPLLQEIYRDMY
Summary of the method: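 Cell-free TR-FRET binding assay with extracted PPARα protein, read 1 h after dosing. Primary screen in duplicate at 25 uM, with actives retested in concentration series. Loss of signal versus DMSO.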

[8] = biological target: Retinoic acid receptor alpha (Homo sapiens) (UniProt P10276); experiment: NVS_NR_hRARa_Agonist: NovaScreen (NVS) Nuclear Receptor Binding Assay for human Retinoic Acid Alpha Receptor Agonism (RAR) (AID 2283361)
Summary of the method: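 Cell-free TR-FRET binding readout with extracted receptor protein, read 2 hours after dosing; gain-of-signal fitted relative to DMSO. Screened in duplicate at 25 uM, actives then run in concentration-response.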

[9] = biological target: Glucocorticoid receptor (Homo sapiens) (UniProt P04150); experiment: NVS_NR_hGR: NovaScreen (NVS) Nuclear Receptor Binding Assay for human Glucocorticoid Receptor (GR) (AID 2283363);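 for AC50: activity is loss of specific radioligand binding signal relative to DMSO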
Glucocorticoid receptor (Homo sapiens), sequence (P04150 whole entry, looked up): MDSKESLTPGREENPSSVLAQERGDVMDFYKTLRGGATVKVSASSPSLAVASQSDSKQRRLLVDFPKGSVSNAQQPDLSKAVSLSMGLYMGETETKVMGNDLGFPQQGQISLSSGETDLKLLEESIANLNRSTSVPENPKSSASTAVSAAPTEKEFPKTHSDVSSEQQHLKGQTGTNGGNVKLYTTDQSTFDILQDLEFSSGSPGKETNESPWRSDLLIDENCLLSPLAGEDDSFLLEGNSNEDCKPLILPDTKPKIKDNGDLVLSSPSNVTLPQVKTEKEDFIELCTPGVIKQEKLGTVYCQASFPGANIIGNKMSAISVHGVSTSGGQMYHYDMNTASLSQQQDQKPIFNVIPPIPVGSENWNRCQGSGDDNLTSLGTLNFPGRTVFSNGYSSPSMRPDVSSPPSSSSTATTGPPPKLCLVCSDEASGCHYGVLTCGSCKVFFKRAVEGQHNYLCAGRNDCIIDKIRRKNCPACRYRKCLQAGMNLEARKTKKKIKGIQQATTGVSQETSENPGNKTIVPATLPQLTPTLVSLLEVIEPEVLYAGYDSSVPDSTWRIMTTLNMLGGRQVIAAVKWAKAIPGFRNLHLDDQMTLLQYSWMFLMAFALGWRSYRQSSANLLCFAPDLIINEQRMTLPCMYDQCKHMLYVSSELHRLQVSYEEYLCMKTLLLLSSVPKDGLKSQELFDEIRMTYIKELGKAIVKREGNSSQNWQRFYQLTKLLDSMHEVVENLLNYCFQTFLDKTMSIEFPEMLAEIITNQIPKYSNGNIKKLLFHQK
Summary of the method: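 Cell-free radioligand displacement assay on extracted human GR, read 16 h after dosing by filter-based scintillation counting. Screened in duplicate at 25 uM, then concentration series for actives; loss of signal versus DMSO baseline.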

[10] = biological target: Nuclear receptor subfamily 1 group I member 2 (Homo sapiens) (UniProt O75469); experiment: NVS_NR_hPXR: NovaScreen (NVS) Nuclear Receptor Binding Assay for human Pregnane X Receptor (PXR) (AID 2283365);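 note: a drop in FRET signal versus DMSO baseline means the compound binds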
Summary of the method: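 Human PXR binding measured by TR-FRET in a cell-free format, 2 h exposure. Single-concentration duplicates at 25 uM preceded concentration-response retests of actives; endpoint fitted positively relative to DMSO, loss of signal indicating binding.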

[11] = biological target: Peroxisome proliferator-activated receptor gamma (Homo sapiens) (UniProt P37231); experiment: NVS_NR_hPPARg: NovaScreen (NVS) Nuclear Receptor Binding Assay for human Peroxisome Proliferator-activated Receptor gamma (PPARg) (AID 2283370)
Peroxisome proliferator-activated receptor gamma (Homo sapiens), sequence (P37231 whole entry, looked up): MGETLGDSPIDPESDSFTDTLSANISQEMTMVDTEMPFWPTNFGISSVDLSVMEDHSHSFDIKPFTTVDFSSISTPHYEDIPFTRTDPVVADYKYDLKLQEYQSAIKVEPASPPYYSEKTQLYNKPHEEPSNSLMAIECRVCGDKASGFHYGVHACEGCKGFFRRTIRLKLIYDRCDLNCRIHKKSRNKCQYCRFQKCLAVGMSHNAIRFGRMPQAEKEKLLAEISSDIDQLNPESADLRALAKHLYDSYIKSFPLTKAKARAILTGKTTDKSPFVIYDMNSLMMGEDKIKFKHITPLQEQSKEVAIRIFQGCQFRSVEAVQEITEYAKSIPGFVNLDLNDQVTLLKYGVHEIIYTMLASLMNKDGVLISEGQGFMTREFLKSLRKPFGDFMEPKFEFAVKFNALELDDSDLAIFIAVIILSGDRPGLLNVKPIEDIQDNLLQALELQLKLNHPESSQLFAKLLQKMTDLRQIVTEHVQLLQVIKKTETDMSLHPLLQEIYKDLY
Summary of the method: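 Fluorescence polarization readout of ligand binding to extracted human PPARg, measured at 2 h. Duplicate single-point screen at 25 uM, then concentration-series retesting; activity defined as signal loss versus DMSO.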

[12] = biological target: Androgen Receptor/SRC-1 Co-activator, AR (gene 367) (UniProt P10275); experiment: OT_AR_ARSRC1_0960: Odyssey Thera (OT) 16-hour HEK293T Protein-Complementation Assay for Androgen Receptor/SRC-1 Co-activator (AID 2283353);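 note: actives raise the signal above DMSO so potency reflects increased AR and SRC-1 complex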
Androgen Receptor/SRC-1 Co-activator, AR (gene 367), sequence (P10275 whole entry, looked up, the tested form may be a part): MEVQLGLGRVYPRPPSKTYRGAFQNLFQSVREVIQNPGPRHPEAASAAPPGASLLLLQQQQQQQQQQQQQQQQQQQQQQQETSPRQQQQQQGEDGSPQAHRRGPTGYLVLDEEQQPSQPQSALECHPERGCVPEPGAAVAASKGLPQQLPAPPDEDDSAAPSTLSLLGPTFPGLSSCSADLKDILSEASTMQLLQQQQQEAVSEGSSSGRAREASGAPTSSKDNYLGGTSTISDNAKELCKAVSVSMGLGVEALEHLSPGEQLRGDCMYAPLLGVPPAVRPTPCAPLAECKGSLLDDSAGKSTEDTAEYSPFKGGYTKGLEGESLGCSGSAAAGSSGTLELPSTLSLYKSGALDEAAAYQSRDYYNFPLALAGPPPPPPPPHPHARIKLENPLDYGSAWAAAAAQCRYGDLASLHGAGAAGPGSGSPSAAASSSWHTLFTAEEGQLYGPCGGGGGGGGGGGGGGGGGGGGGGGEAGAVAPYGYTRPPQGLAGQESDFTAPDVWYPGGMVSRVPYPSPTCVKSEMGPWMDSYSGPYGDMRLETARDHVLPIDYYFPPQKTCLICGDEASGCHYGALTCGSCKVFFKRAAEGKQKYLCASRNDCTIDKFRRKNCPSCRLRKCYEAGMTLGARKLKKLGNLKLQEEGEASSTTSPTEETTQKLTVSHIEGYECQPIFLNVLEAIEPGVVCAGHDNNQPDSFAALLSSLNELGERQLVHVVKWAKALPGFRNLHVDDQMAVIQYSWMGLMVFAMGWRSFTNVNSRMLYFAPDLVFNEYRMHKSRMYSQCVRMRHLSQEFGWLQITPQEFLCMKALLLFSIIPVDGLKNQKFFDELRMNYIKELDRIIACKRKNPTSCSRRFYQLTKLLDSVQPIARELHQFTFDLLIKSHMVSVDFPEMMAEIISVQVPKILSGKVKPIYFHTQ
Summary of the method: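 HEK293T cells stably expressing AR and SRC-1 fused to Venus YFP fragments, imaged 16 h after dosing. Nuclear/cytoplasmic fluorescence ratio at 488 nm from at least 400 cells per image; gain of signal relative to DMSO.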

[13] = biological target: Androgen Receptor/SRC-1 Co-activator, AR (gene 367) (UniProt P10275); experiment: OT_AR_ARSRC1_0480: Odyssey Thera (OT) 8-hour HEK293T Protein-Complementation Assay for Androgen Receptor/SRC-1 Co-activator (AID 2283354);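 note: hits raise the complementation signal above DMSO so AC50 marks enhancers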
Summary of the method: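 HEK293T cells stably expressing AR and SRC-1 fused to Venus YFP fragments, imaged 8 h after dosing. Complementation fluorescence scored as nuclear/cytoplasmic ratio at 488 nm in at least 400 cells per image; gain fitted versus DMSO.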

[14] = biological target: rat Androgen Receptor (AR), Ar (gene 24208) (UniProt P15207); experiment: NVS_NR_rAR: NovaScreen (NVS) Nuclear Receptor Binding Assay for rat Androgen Receptor (AR) (AID 2283366)
Summary of the method: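 Cell-free radioligand binding on extracts of prostate from testosterone-pretreated rats, read by filter-based scintillation counting 18 h after dosing. Loss of bound signal fitted positively versus DMSO; primary screen in duplicate at 25 uM, actives followed up in concentration series.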

[15] = biological target: human Dopamine Transporter (DAT), SLC6A3 (gene 6531) (UniProt Q01959); experiment: NVS_TR_hDAT: NovaScreen (NVS) Transporter Assay for human Dopamine Transporter (DAT) (AID 2283374);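 note: activity means loss of bound radioligand signal relative to DMSO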
Summary of the method: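 Cell-free radioligand displacement binding at human DAT, 1 h after dosing, with filtration and scintillation counting. Primary screen in duplicate at 25 uM, actives then in concentration series. Loss of bound signal versus DMSO scored.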

[16] = biological target: Norway rat Vesicular Monoamine Transporter (VMAT2), neurotransmitter transporter, Slc18a2 (gene 25549) (UniProt Q01827); experiment: NVS_TR_rVMAT2: NovaScreen (NVS) Transporter Assay for Norway rat Vesicular Monoamine Transporter (VMAT2), neurotransmitter transporter (AID 2283376);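 note: actives lower the bound radioligand signal below the DMSO level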
Summary of the method: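 Radioligand displacement binding on rat forebrain tissue preparation, filter-based scintillation read-out 1 hour after dosing. Primary screen in duplicate at 25 uM, then concentration series for actives; loss of signal versus DMSO.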

[17] = tested on: guinea pig Dopamine Transporter (DAT), gene 100714898; experiment: NVS_TR_gDAT: NovaScreen (NVS) Transporter Assay for guinea pig Dopamine Transporter (DAT) (AID 2283369);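 note: active compounds lower bound radioligand signal relative to DMSO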
Summary of the method: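 Radioligand displacement on membranes from guinea pig striatum, 2 h exposure, bound label counted by filtration and scintillation. Tested at 25 uM in duplicate, then actives in concentration series to 50 uM; DMSO as negative control.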

Measured: AC50

Oc1c(Cl)cc(Cl)cc1Cl
inactive: [1]

Clc1cccc(Cl)c1
inactive: [2] | [1]

CCC[CH2][Sn]([Cl])([Cl])[CH2]CCC
inactive: [3] | [4] | [5] | [1] | [6] | [11]
active: [7] 12 µM | [8] 38 µM | [9] 3.88 µM | [10] 5.56 µM

O=C1c2ccccc2C(=O)C1C(=O)C(c1ccccc1)c1ccc(Cl)cc1 (centres undefined)
active: [13] 30 µM | [9] 3.72 µM | [14] 4.96 µM | [11] 16.2 µM
inactive: [3] | [12] | [7]

N#CCC#N
inactive: [3] | [4] | [12] | [13] | [5] | [1] | [7] | [10]

CC(C=O)Cc1ccc2c(c1)OCO2 (centres undefined)
inactive: [2] | [9]

O=c1oc2ccccc2c(O)c1C(CC(O)c1ccc(-c2ccc(Br)cc2)cc1)c1ccccc1 (centres undefined)
active: [9] 7.76 µM
inactive: [2]

CCCSP(=S)(OCC)Oc1ccc(SC)cc1 (centres undefined)
active: [4] 22.7 µM | [5] 24.1 µM
inactive: [3] | [1]

CC(C)=CC1C(C(=O)OCc2cccc(Oc3ccccc3)c2)C1(C)C (centres undefined)
inactive: [3] | [4] | [5] | [1]
active: [15] 17.2 µM

CNC(=O)O/N=C/C(C)(C)S(C)(=O)=O
inactive: [3] | [4] | [12] | [5] | [1]

O=C(NC(=O)c1c(F)cccc1F)Nc1cc(Cl)c(OC(F)(F)C(F)C(F)(F)F)cc1Cl (centres undefined)
active: [5] 50.2 µM
inactive: [3] | [4] | [12] | [13] | [1] | [10]

N#Cc1cccnc1
inactive: [3] | [1] | [7] | [16]

CC(C)N(C(=O)CCl)c1ccccc1
inactive: [3] | [4] | [13] | [5] | [1] | [11]
active: [12] 45.7 µM | [17] 11.8 µM | [15] 11.1 µM

O=C(O)COc1cc(Cl)c(Cl)cc1Cl
active: [11] 7.47 µM
inactive: [12] | [13] | [16]

Oc1c(Br)cc(Br)cc1Br
inactive: [3] | [4] | [5] | [1] | [11]

N#CCCC(Br)(C#N)CBr (centres undefined)
active: [5] 11.8 µM | [17] 7.56 µM
inactive: [4] | [7]
